Bioassay records from PubChem BioAssay.
Nrf2 block: blocks Nrf2 signaling; A549 ARE-Fluc reporter, luciferase luminescence, 18-24 h; Potency, µM (top dose mostly 46 µM), most hits filed as inhibitors; 360,000 tested, 2.1% active; AID 504444; also: nearly all actives have a fitted effect of over 60% in size
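Quantitative HTS in A549 cells stably bearing an antioxidant response element-firefly luciferase construct. Inhibition of Nrf2-driven transcription was scored by luminescence after 18-24 h of compound exposure at 37 °C.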
TGFb SMAD3 inh: TGF-b pathway inhibition. HepG2 CAGA-GFP TGF-b/SMAD3 reporter, GFP fluorescence, 18 h; TGF-beta stimulated, 500 pg/mL final. AID 588855. 410,000 tested, 1.2% active. Potency, µM (doses to about 46.1 µM), usual class: inhibitors; also: nearly all actives have a fitted effect of over 65% in size
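Per well, imaged GFP fluorescence of HEPG2 CAGA-GFP cells gives the signal; cells get compound, then TGF-beta (500 pg/mL final), 18 h at 37 degrees C; %Activity versus -TGF-beta and +DMSO controls.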
HepG2 tox-1: kills HepG2 cells in TGF-b inhibitor counter-screen; HepG2 CAGA-GFP viability, ATP luminescence, 18 h; Potency, µM (doses to about 46.1 µM), hits mostly cytotoxic; 410,000 tested, 0.76% active
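HepG2 CAGA-GFP cells (1000/well, DMEM with 1% FBS) received compound, then TGF-beta at 500 pg/mL final, and were incubated 18 hours at 37 degrees C. Viability was read by CellTiter-Glo luminescence. Media-only wells were set as complete cell-killing and DMSO as no toxicity.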
ATXN2 expr inh: ATXN2 expression inhibition; Potency, µM (highest dose often 57 µM), hits mostly inhibitors; 360,000 tested, 0.72% active; HEK-293 ATXN2-luciferase reporter, luminescence, 24 h; also: nearly all actives have a fitted effect of over 55% in size
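ATXN2-luciferase reporter cells (luciferase flanked by upstream and downstream ATXN2 gene portions) were treated 24 h at 37 °C with compounds at up to 57 uM. SteadyGlo luminescence gave expression; GF-AFC fluorescence gave viability.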
S2 tox: viability counter-screen for ATXN expression inhibitors; S2 cells (HEK-293 line with an ATXN2-luciferase reporter) viability, CellTiter-Fluor protease fluorescence, 24 h; Potency, µM (series often up to 56.7 µM), most hits filed as cytotoxic; 400,000 tested, 0.49% active; also: nearly all actives have a fitted effect of over 40% in size
A549 tox-1: counter-screen for Nrf2 inhibitors: cytotoxicity in A549 cells. A549 ARE-Fluc cells, CellTiter-Fluor viability, 18-24 h. Potency, µM (series often up to 46 µM), hits mostly inhibitors. 390,000 tested, 0.16% active
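A549 ARE-Fluc cells in 5% FBS OPTI-MEM, 5000 cells/well, rested 2 h then exposed to compounds in concentration-response for 18-24 h at 37 °C. Viability by CellTiter-Fluor fluorescence (Ex 405/Em 525) after 30 min; luciferase luminescence (BugLite, 15 min, RT) read afterwards.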
FLuc counter 3: blocks purified firefly luciferase in Nrf2 counterscreen. shares compounds with Nrf2 block. purified firefly luciferase, luminescence inhibition. Potency, µM (top dose mostly 57.5 µM), actives largely listed as inhibitors. 1,400 tested, 4% active. AID 720522; also: nearly all actives have a fitted effect of over 65% in size
Target sequence (P08659 whole entry, looked up): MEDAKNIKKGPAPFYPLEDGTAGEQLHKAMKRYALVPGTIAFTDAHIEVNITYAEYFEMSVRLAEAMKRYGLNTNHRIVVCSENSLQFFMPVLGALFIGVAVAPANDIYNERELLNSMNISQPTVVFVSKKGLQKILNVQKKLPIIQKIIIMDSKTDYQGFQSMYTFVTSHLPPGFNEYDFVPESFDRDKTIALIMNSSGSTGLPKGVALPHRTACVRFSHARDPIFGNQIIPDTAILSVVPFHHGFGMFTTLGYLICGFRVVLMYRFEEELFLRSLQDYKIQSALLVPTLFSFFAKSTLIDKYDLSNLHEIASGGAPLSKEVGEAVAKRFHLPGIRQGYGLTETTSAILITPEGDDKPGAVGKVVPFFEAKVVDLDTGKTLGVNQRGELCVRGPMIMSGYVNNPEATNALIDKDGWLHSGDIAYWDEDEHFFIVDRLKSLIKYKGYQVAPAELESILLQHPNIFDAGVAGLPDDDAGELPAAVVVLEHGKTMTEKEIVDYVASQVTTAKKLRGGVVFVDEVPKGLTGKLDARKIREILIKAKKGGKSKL
A549 tox-2: A549 cytotoxicity, Nrf2 inhibitor counterscreen; shares compounds with Nrf2 block; A549 ARE-Fluc cells, cytotoxicity counterscreen; Potency, µM (series often up to 46.1 µM), usual class: inhibitors; 1,400 tested, 2% active; AID 720523;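 also: cells exposed to compounds for 18 to 24 hours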
Nrf2 ARE inh: reduces Nrf2 ARE reporter signal in A549 cells; 1,400 tested, 74% active; Potency, µM (titrated, usually from 46.1 µM), hits mostly inhibitors; A549 ARE-firefly luciferase reporter, luminescence; AID 720524; shares compounds with Nrf2 block; also: nearly all actives have a fitted effect of over 65% in size
TGFb confirm: confirmation of TGF-b signaling inhibitors in HepG2 reporter cells; HepG2 CAGA-GFP TGF-b reporter, GFP fluorescence, 18 h; cells stimulated with TGF-beta, 500 pg/mL; 1,600 tested, 63% active; Potency, µM (titrated, usually from 46.1 µM), usual class: inhibitors; shares compounds with TGFb SMAD3 inh; also: nearly all actives have a fitted effect of over 65% in size
HepG2 tox-2: counter-screen for TGF-b inhibitors: cytotoxicity in HepG2 cells. shares compounds with TGFb SMAD3 inh. HepG2 CAGA-GFP viability, ATP luminescence, 18 h; cells stimulated with TGF-beta, 500 pg/mL. Potency, µM (doses to about 46.1 µM), usual class: inhibitors. 1,600 tested, 27% active; also: nearly all actives have a fitted effect of over 70% in size
CCL64 TGFb inh: orthogonal confirmation of TGF-b inhibitors in CCL64 cells; shares compounds with TGFb SMAD3 inh; CCL64 CAGA-GFP reporter, TGF-b stimulated, GFP fluorescence, 18 h; Potency, µM (series often up to 46.1 µM), actives largely listed as inhibitors; 1,600 tested, 41% active; also: nearly all actives have a fitted effect of over 65% in size
TGFb COP inh: TGF-b inhibition validated with COP promoter; 1,600 tested, 3% active; HepG2 COP-GFP TGF-b reporter, GFP fluorescence, 18 h; cells stimulated by added recombinant TGF-beta; shares compounds with TGFb SMAD3 inh; AID 720537; Potency, µM (doses to about 46.1 µM), usual class: inhibitors; also: nearly all actives have a fitted effect of over 70% in size
Of the large screens only hits and unclear results are named; the others gave an inactive call (follow-up assays come after a bar, where shown); ! = a repeat was not active. Shown are actives, neighbours in structure and some others; about 3.8% of the full set was active somewhere. Calls follow the shape of the dose curve; as a rule, active = well fitted curve in the direction sought with a large enough effect; inconclusive = small, poorly fitted or top-dose-only effect, or another doubt; inactive = no such curve, though single readings can be large; an effect the other way counts as inactive or inconclusive.

COc1cccc(/C=N/Nc2cc(-n3nc(C)cc3-c3ccccc3)ncn2)c1O	TGFb SMAD3 inh inconclusive, ATXN2 expr inh inconclusive, S2 tox inconclusive
CCOC(=O)c1c(C)oc2nc(C)nc(NCCc3ccc(Cl)cc3)c12	none
CCOC(=O)c1c(C)oc2nc(C)nc(NCc3cccc(Cl)c3)c12	none
CCc1nc(N)nc(N)c1-c1ccc(N(C)Cc2ccccc2)c([N+](=O)[O-])c1	Nrf2 block 1.3µM, TGFb SMAD3 inh 0.71µM, ATXN2 expr inh 19µM, S2 tox inconclusive | FLuc counter 3 inactive | A549 tox-2 inactive | Nrf2 ARE inh 1.2µM | TGFb confirm inconclusive | HepG2 tox-2 0.29µM | CCL64 TGFb inh 29µM | TGFb COP inh inactive
O=C(N/N=C/c1ccc([N+](=O)[O-])o1)c1cc(-c2ccc(-c3ccccc3)cc2)nc2ccccc12	Nrf2 block inconclusive, ATXN2 expr inh inconclusive, S2 tox inconclusive
O=C1N[C@@H](c2ccccc2)COC(=O)[C@@H](Cc2ccc(F)cc2)CC/C=C/C[C@@H]1CC(=O)N(CCO)Cc1ccccc1	Nrf2 block inconclusive, TGFb SMAD3 inh inconclusive, ATXN2 expr inh inconclusive, S2 tox 17.8µM | TGFb confirm 14.6µM | HepG2 tox-2 inactive | CCL64 TGFb inh inconclusive | TGFb COP inh inactive
COc1ccccc1C(=O)Nc1nc(-c2ccc(S(=O)(=O)N3CCOCC3)cc2)cs1	Nrf2 block 5.2µM, ATXN2 expr inh 14µM, S2 tox inconclusive | FLuc counter 3 inactive | A549 tox-2 inactive | Nrf2 ARE inh 1.3µM
C(=C\c1ccccc1)/CN1CCN(C(c2ccnc3ccccc23)c2nnnn2C2CCCCC2)CC1 (stereo not given)	TGFb SMAD3 inh 11µM, ATXN2 expr inh inconclusive, S2 tox inconclusive (no result: Nrf2 block, A549 tox-1) | TGFb confirm 18µM | HepG2 tox-2 inconclusive | CCL64 TGFb inh 18µM | TGFb COP inh inactive
CCn1c(=O)c(C(=O)CN2CCN(S(=O)(=O)c3cc(C)ccc3C)CC2)c(N)n(Cc2ccccc2)c1=O	Nrf2 block inconclusive, TGFb SMAD3 inh 11.2µM | TGFb confirm 11.6µM | HepG2 tox-2 inconclusive | CCL64 TGFb inh 11.6µM | TGFb COP inh inactive
CCOC(=O)C(CN1CCCC1)c1ccccc1 (stereo not given)	none
c1cc2[nH]snc2c2nc(C3CC3)nc12	Nrf2 block 7.3µM, TGFb SMAD3 inh inconclusive, S2 tox inconclusive | FLuc counter 3 inconclusive | A549 tox-2 inactive | Nrf2 ARE inh 13µM
CCOC(=O)N1CCN(c2cc(=O)n(-c3cccc(C)c3)c(=O)[nH]2)CC1	none
CC(=O)Nc1ccc2c(c1)-c1ccc(F)cc1C2	TGFb SMAD3 inh 10µM | TGFb confirm inconclusive | HepG2 tox-2 inconclusive | CCL64 TGFb inh inactive | TGFb COP inh inactive
CCN(CC)c1ccc(Nc2nc(N3CCOCC3)c3ccccc3n2)cc1	Nrf2 block 6.5µM, TGFb SMAD3 inh 10µM, A549 tox-1 inconclusive | FLuc counter 3 inconclusive | A549 tox-2 inactive | Nrf2 ARE inh 12µM | TGFb confirm inconclusive | HepG2 tox-2 21µM | CCL64 TGFb inh inconclusive | TGFb COP inh inactive
CC(=O)N1CCN(c2ncnc3sc(-c4ccccc4)cc23)CC1	Nrf2 block inconclusive
Cc1ccnc(NC(=O)CCCOc2cc(=O)n(C)c3ccccc23)c1	Nrf2 block 4.11µM, TGFb SMAD3 inh 2.24µM, ATXN2 expr inh 1.26µM!, A549 tox-1 inconclusive | FLuc counter 3 inactive | A549 tox-2 inconclusive | Nrf2 ARE inh 5.8µM | TGFb confirm 5.8µM | HepG2 tox-2 4.11µM | CCL64 TGFb inh 25.9µM | TGFb COP inh inactive
Cc1cccc(-c2noc(-c3cccnc3NCc3ccccc3Cl)n2)c1	Nrf2 block inconclusive
O=C(c1ccc(Cl)cc1)C(CN1CCCCC1)c1ccccc1 (stereo not given)	TGFb SMAD3 inh 5.62µM, HepG2 tox-1 5.62µM, ATXN2 expr inh inconclusive (no result: S2 tox) | TGFb confirm 13µM | HepG2 tox-2 18.4µM | CCL64 TGFb inh 2.31µM | TGFb COP inh inconclusive
CCN(CC)C(=O)[C@H]1C[C@H](CC(=O)NCc2cccc(C(F)(F)F)c2)C(=O)N2CCc3c([nH]c4cc(-c5ccco5)ccc34)[C@]12C	Nrf2 block 18µM, TGFb SMAD3 inh 10µM, ATXN2 expr inh inconclusive, S2 tox inconclusive, A549 tox-1 inconclusive | TGFb confirm 9.2µM | HepG2 tox-2 16µM | CCL64 TGFb inh 12µM | TGFb COP inh inactive
COc1ccc(S(=O)(=O)NCC(c2ccco2)S(=O)(=O)c2cccs2)cc1F (stereo not given)	TGFb SMAD3 inh inconclusive (no result: Nrf2 block, ATXN2 expr inh, S2 tox)
CNC(=O)CSc1nnnn1-c1cc(C)ccc1C	none
Cc1cc(N2CCCCC2)nc2ccc(NC(=O)/C=C/c3ccccc3OC(C)C)cc12	none (no result: ATXN2 expr inh, S2 tox)
Cc1ccc2nc(/N=C(\N)NC(=O)NC3CCCCC3)nc(C)c2c1	Nrf2 block 8.2µM, TGFb SMAD3 inh 10µM, ATXN2 expr inh inconclusive, S2 tox 28.2µM, A549 tox-1 23.1µM | TGFb confirm 11.6µM | HepG2 tox-2 inconclusive | CCL64 TGFb inh 16.4µM | TGFb COP inh inactive
